Test results published in PubChem BioAssay (Tox21).
Results filed as inconclusive are left out. Calls of active or inactive are those of the source. Unless noted, the call rests on the fitted dose curve.

Key:
[1] = Nuclear factor erythroid 2-related factor 2/antioxidant responsive element (Nrf2/ARE) small molecule agonists: qHTS cell viability counter screen in human keratinocytes (AID 1919968; active means well fitted curve in the direction sought with a large enough effect in the repeat runs; an effect the other way counts as inactive or inconclusive; further: nearly all actives have a fitted effect of over 55% in size)
Summary of the method: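 KeratinoSens HaCaT cells, 1,500/well, preincubated 5 h, then exposed to compounds in DMSO for 23 h at 37 C/5% CO2. Viability read as CellTiter-Fluor fluorescence after 1 h, in the same wells as the ARE-luciferase read.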

[2] = Nuclear factor erythroid 2-related factor 2/antioxidant responsive element (Nrf2/ARE) small molecule agonists: luciferase reporter gene qHTS assay in human keratinocytes (AID 1919969); further: nearly all actives have a fitted effect of over 35% in size
[3] = target: Gonadotropin-releasing hormone receptor (Homo sapiens) (UniProt P30968); experiment: Human gonadotropin-releasing hormone receptor (GnRHR) small molecule agonists, calcium flux assay in GnRHR-HEK293 cells (AID 1920063); further: nearly all actives have a fitted effect of over 35% in size
Chain of Gonadotropin-releasing hormone receptor (Homo sapiens) (P30968 whole entry, looked up): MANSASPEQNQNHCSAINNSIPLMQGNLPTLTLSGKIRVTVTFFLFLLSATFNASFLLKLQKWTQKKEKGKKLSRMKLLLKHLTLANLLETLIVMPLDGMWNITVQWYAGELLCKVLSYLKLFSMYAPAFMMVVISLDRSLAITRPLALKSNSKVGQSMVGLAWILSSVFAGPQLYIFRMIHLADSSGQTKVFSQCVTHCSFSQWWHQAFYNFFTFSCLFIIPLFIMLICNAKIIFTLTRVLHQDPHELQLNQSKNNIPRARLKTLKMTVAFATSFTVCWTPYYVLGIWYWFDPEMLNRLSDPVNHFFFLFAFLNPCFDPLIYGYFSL
Summary of the method: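 HEK293 cells stably expressing human GnRHR were dye-loaded for 1 h at 37 C. Compound was added in agonist mode and fluorescence (Ex/Em 480/540) recorded kinetically for 3 min. Fifteen concentrations, triplicates.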

[4] = target: KiSS-1 receptor (Homo sapiens) (UniProt Q969F8); experiment: Human kisspeptin (KISS1R) small molecule agonists, calcium flux assay in KISS1R-HEK293 cells (AID 1920064; active means well fitted curve in the direction sought with a large enough effect in the repeat runs; an effect the other way counts as inactive or inconclusive)
Chain of KiSS-1 receptor (Homo sapiens) (Q969F8 whole entry, looked up): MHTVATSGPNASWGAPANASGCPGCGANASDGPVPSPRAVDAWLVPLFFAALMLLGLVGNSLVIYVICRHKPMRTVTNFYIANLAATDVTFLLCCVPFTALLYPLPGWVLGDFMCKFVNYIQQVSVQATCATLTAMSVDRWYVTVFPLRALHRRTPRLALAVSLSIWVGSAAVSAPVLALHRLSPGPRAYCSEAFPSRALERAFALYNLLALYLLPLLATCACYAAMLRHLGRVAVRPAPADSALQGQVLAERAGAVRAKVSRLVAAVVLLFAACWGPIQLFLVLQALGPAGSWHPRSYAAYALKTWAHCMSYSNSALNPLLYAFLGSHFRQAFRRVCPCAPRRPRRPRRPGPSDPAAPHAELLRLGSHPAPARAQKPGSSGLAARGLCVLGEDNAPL
Summary of the method: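 HEK293 cells stably expressing human KISS1R were loaded with calcium dye for 1 h at 37 C, then given compound; fluorescence (Ex/Em 480/540) was read kinetically for 3 min. Fifteen concentrations, triplicate.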

[5] = G protein-coupled receptor (GPCR) small molecule agonists, calcium flux assay: HEK293 wild type cell line counter screen (AID 1920065)
Summary of the method: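 Wild-type HEK293 cells plated 18 h, loaded with calcium dye 1 h at 37 C, then compounds added in agonist mode (ATP as positive control). Kinetic fluorescence Ex/Em 480/540 recorded 3 min at 1 sec intervals; 15 concentrations, triplicate.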

[6] = p53 small molecule agonists, cell-based qHTS assay with human liver microsomes (AID 1963577);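 further: p53 response element beta-lactamase reporter cells with liver microsomes plus NADPH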
Summary of the method: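 Metabolically competent format: test substances, human liver microsomes and NADPH (both 0.5 mg/mL final) incubated with p53RE-bla cells 16 h at 37 C. Beta-lactamase reporter signal then quantified by fluorescence.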

[7] = p53 small molecule agonists, cell-based qHTS assay with rat liver microsomes (AID 1963578)
Summary of the method: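 Each plate received p53RE-bla cells, then compound, then rat liver microsomes and NADPH (both 0.5 mg/mL final). Plates were held 16 h at 37 C, and beta-lactamase activity was detected with LiveBLAzer over 2 h.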

[8] = p53 small molecule agonists, cell-based qHTS assay with human liver microsomes: qHTS cell viability counter screen (AID 1963579); further: nearly all actives have a fitted effect of over 45% in size
Summary of the method: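 Tox21 library compounds, delivered from DMSO stocks, were tested on p53RE-bla cells together with 0.5 mg/mL human liver microsomes and 0.5 mg/mL NADPH (final) over 16 h at 37 C; CellTiter-Glo luminescence served as the cytotoxicity measure.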

[9] = p53 small molecule agonists, cell-based qHTS assay: qHTS cell viability counter screen (AID 1963581); further: nearly all actives have a fitted effect of over 45% in size
Summary of the method: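 p53RE-bla HCT-116 cells, compounds added 5 h after plating and incubated 16 h at 37 C. Cytotoxicity measured in the same wells as intracellular ATP by CellTiter-Glo luminescence after 30 min at room temperature.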

[10] = target: 5-hydroxytryptamine receptor 2A (Homo sapiens) (UniProt P28223); experiment: 5-hydroxytryptamine receptor 2A (HTR2A) small molecule antagonists, cell-based qHTS assay (AID 1963586); further: nearly all actives have a fitted effect of over 45% in size
Chain of 5-hydroxytryptamine receptor 2A (Homo sapiens) (P28223 whole entry, looked up): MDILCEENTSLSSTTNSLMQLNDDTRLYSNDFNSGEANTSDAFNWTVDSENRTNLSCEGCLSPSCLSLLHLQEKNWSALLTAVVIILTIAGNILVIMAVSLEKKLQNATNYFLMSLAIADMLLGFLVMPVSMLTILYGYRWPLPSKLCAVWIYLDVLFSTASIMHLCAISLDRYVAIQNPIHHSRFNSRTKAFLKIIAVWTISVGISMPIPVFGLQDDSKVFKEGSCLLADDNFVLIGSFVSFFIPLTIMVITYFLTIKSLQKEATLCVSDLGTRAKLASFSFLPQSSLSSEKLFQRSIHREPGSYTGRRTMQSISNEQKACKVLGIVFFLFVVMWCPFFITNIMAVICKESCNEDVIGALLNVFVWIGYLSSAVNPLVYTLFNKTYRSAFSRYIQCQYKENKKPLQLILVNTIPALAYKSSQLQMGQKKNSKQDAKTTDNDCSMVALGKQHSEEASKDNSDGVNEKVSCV
Summary of the method: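 Antagonist-mode intracellular calcium assay: DOI (4 nM) added after 5 min compound pre-incubation at room temperature to dye-loaded HTR2A-CHO cells. Fluorescence followed for 3 min, sampled every second.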

[11] = target: 5-hydroxytryptamine receptor 2A (Homo sapiens) (UniProt P28223); experiment: 5-hydroxytryptamine receptor 2A (HTR2A) small molecule agonists, cell-based qHTS assay (AID 1963587); further: nearly all actives have a fitted effect of over 30% in size
Summary of the method: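 CHO cells stably expressing human HTR2A, plated 18 h, loaded with calcium dye 1 h at 37 C. Agonist mode: compounds added and intracellular calcium fluorescence recorded kinetically for 2 min at 1 sec intervals.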

[12] = target: Muscarinic acetylcholine receptor M1 (Homo sapiens) (UniProt P11229); experiment: Cholinergic receptor muscarinic 1 (CHRM1) small molecule antagonists, cell-based qHTS assay (AID 1963588); further: nearly all actives have a fitted effect of over 40% in size
Chain of Muscarinic acetylcholine receptor M1 (Homo sapiens) (P11229 whole entry, looked up): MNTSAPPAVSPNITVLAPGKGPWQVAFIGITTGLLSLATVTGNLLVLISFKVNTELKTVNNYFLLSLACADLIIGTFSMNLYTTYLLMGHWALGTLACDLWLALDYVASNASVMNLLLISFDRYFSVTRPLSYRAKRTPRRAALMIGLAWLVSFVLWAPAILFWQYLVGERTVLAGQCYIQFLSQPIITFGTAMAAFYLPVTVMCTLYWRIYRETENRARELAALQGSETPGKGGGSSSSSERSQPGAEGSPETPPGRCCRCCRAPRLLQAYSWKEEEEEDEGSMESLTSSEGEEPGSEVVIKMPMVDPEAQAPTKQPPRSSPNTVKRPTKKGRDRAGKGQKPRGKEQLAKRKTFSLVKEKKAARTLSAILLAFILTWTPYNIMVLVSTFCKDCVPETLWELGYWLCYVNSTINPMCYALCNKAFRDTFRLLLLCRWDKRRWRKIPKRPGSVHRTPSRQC
Summary of the method: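 CHRM1-CHO calcium-flux assay, antagonist mode. Cells were seeded 18 h, dye-loaded 1 h at 37 C and given compound for 5 min at RT, then acetylcholine was added at 50nM. FDSS fluorescence was read 3 min; 15 concentrations, three runs.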

[13] = target: Muscarinic acetylcholine receptor M1 (Homo sapiens) (UniProt P11229); experiment: Cholinergic receptor muscarinic 1 (CHRM1) small molecule agonists, cell-based qHTS assay (AID 1963589); further: nearly all actives have a fitted effect of over 35% in size
Summary of the method: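 CHO cells stably expressing human CHRM1 were loaded with calcium dye for 1 h at 37 C, then compound was added in agonist mode. Intracellular calcium fluorescence was followed kinetically at 1 s intervals. Fifteen concentrations were tested in three independent runs.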

[14] = target: Beta-2 adrenergic receptor (Homo sapiens) (UniProt P07550); experiment: Adrenergic beta2 receptor (ADRB2) small molecule antagonists, cell-based qHTS assay (AID 1963592); further: series mostly up to about 92 µM; nearly all actives have a fitted effect of over 50% in size
Chain of Beta-2 adrenergic receptor (Homo sapiens) (P07550 whole entry, looked up): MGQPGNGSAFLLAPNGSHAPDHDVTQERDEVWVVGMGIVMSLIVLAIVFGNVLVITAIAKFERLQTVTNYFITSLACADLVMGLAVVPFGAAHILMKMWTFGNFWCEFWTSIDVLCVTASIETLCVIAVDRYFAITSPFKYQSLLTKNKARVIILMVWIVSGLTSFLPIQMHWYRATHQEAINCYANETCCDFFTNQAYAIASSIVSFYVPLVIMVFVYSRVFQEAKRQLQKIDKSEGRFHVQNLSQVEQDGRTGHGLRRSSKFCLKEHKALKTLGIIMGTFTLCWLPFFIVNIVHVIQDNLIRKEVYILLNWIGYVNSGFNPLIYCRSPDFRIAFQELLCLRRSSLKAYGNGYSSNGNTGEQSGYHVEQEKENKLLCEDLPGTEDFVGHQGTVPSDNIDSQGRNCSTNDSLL
Summary of the method: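 Cells (CHO, stable ADRB2 overexpression) incubated 18-20hr at 37C; compounds added from DMSO; agonist mix (1nM isoproterenol, 100uM IBMX, 25uM Ro-20-1724) added; 0.5hr RT; d2-cAMP and anti-cAMP-cryptate added; 1hr RT; 665/615 nm read.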

[15] = target: D(2) dopamine receptor (Homo sapiens) (UniProt P14416); experiment: Dopamine D2 receptor (DRD2) small molecule agonists, cell-based qHTS assay (AID 1963594); further: nearly all actives have a fitted effect of over 35% in size
Chain of D(2) dopamine receptor (Homo sapiens) (P14416 whole entry, looked up): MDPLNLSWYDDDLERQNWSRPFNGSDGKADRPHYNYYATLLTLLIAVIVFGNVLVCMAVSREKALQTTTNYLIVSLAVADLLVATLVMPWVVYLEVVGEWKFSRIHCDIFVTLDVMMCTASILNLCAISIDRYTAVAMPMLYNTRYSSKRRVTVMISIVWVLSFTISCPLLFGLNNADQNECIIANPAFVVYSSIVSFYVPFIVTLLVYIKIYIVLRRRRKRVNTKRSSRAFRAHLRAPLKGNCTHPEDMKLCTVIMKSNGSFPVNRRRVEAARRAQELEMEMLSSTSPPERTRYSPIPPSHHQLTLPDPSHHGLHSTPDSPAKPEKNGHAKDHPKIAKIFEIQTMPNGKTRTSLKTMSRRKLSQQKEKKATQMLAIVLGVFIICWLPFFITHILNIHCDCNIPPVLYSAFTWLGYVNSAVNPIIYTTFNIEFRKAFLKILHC
Summary of the method: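 HEK293 cells stably expressing human DRD2, pre-treated with PDE inhibitor Ro20-1724 (0.1 mM final) and compound 10 min at room temperature, then stimulated with NKH477 (200nM […]) for 30 min. cAMP read by HTRF (665/620 nm).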

[16] = target: D(2) dopamine receptor (Homo sapiens) (UniProt P14416); experiment: Dopamine D2 receptor (DRD2) small molecule antagonists, cell-based qHTS assay (AID 1963595; active means well fitted inhibition curve with a large enough effect in the signal ratio in the repeat runs, with a control signal flat; the % refers to the signal ratio)
Summary of the method: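 Stable D2 receptor HEK293 line, 24 h after seeding. Compound preincubated 10 min, then quinpirole (12 nM) with forskolin analogue NKH477 (200 nM), 30 min, room temperature. Detection by time-resolved FRET of cAMP.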

[17] = cAMP Responsive Elements (CRE) small molecule agonists, cell-based qHTS assay (AID 1963590)
Summary of the method: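 CRE-bla HEK 293T cells, 2,000/well in DMEM with 10% dialyzed FBS and 25 mM HEPES, pre-incubated 18 h at 37 C, then exposed to compound 3 h at 37 C. Beta-lactamase reporter read with LiveBLAzer B/G FRET substrate after 2 h at room temperature.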

[18] = cAMP Responsive Elements (CRE) small molecule antagonists, cell-based qHTS assay (AID 1963591; active means well fitted inhibition curve with a large enough effect in the signal ratio in the repeat runs, not every such curve was filed as active; the % refers to the signal ratio)
Summary of the method: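 CRE-bla HEK293T cells plated 18 h, then given compound plus NKH477 at 0.25 uM final for 3 h at 37C. Beta-lactamase reporter read with LiveBLAzer B/G FRET substrate after 2 h at room temperature.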

[19] = p53 small molecule agonists, cell-based qHTS assay (AID 1963582; active means well fitted activation curve with a large enough effect in the signal ratio in the repeat runs, not every such curve was filed as active; the % refers to the signal ratio)
Summary of the method: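 p53RE-bla reporter cells, compounds added in DMSO after 5 h plating, incubated 16 h at 37 C. Beta-lactamase read via 2 h room-temperature LiveBLAzer B/G FRET substrate, fluorescence intensity.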

Measured: Potency

CCCC1CCCC(=O)O1 (stereo unspecified)
not listed: [17] | [18] | [19]
inactive: all other assays above

CCCCCCCCCCCCCOP(=O)(O)O
not listed: [9] | [16] | [19]
inactive: all other assays above

O=S(=O)(Cl)c1c(Cl)cccc1Cl
not listed: [19]
inactive: all other assays above

O=C(O)P(=O)(O)O
not listed: [10] | [11] | [12] | [13]
inactive: all other assays above

COc1ccccc1OC(=O)Oc1ccccc1OC
not listed: [9]
inactive: all other assays above

C=C(C)C(=O)OCCCC
not listed: [9] | [13]
inactive: all other assays above

COCCCN1CCC(NC(=O)c2cc(Cl)c(N)c3c2OCC3)CC1
not listed: [15] | [17] | [19]
inactive: all other assays above
